From PubChem BioAssay AID2202239 (National Center for Advancing Translational Sciences (NCATS), 2025) come the findings set out here.

The source made the active and inactive calls. Calls follow the shape of the dose curve; as a rule, active = well fitted inhibition curve with a large enough effect; inactive = flat fitted curve, though single readings scatter. Square brackets hold non-standard residues; d marks the D form. Peptide text beside a SMILES is read from it. * marks the point of attachment. Dolaproine = CO[C@@H]([C@@H]1CCCN1)[C@@H](C)C(=O)O; Dil = CC[C@H](C)[C@H](NC)[C@@H](CC(=O)O)OC; NMe2Val = CC(C)[C@@H](C(=O)*)N(C)C; X1 = C[C@@H](N*)[C@@H](O)c1ccccc1; NMeV = CN[C@H](C(=O)O)C(C)C

This test can be described thus: Identification of antibody-drug conjugate (ADC) payloads which are substrates of ATP-binding cassette drug efflux transporters: ABCB1-HeLa-KB-8-5-11 cell line with tariquidar. The conditions noted are these: KB-8-5-11 (P-gp) + tariquidar, viability, CellTiter-Glo, 48 h. From the text: Antibody-drug conjugates (ADCs) feature an antibody recognizing a specific protein joined to a potent toxic payload. Numerous antibody-drug conjugates have received FDA approval; however, clinical resistance arises. Resistance mechanisms include decreased expression or mutation of the antibody target, impaired payload release, or increased expression of ATP-binding cassette (ABC) efflux transporters associated with multidrug resistance. We therefore sought to characterize the interaction of ABC multidrug transporters with ADC payloads. We performed a high-throughput screen with 27 common ADC payloads using cells lines expressing ABC transporters P-glycoprotein (P-gp, encoded by ABCB1) or ABCG2 (encoded by ABCG2). Confirmatory assays were also performed using cells transfected to express P-gp, ABCG2, or MRP1 (encoded by ABCC1). Several commonly used ADC payloads were substrates of P-gp, including calicheamicin gamma1, monomethyl auristatin E, DM1, and DM4. All the pyrrolobenzodiazepines tested - SJG136, SGD-1882, SG2057, and SG3199 - were substrates of P-gp, ABCG2, and MRP1. […] These findings highlight the risk of transporter-mediated resistance with certain ADC payloads and underscore the importance of selecting payloads that evade ABC transporter recognition in future ADC development.
HEK-293 cells were transfected with empty vector (pcDNA) or vector containing the human ABCB1 (MDR-19), ABCG2 (R-5), or ABCC1 gene (MRP1) and were maintained in EMEM with 2 mg/mL G418 added to maintain transporter expression. The HeLa derivative KB-3-1 and the P-gp overexpressing KB-8-5-11 subline were maintained in DMEM; KB-8-5-11 additionally received 100 ng/mL colchicine. H460 parental cells were obtained from the Division of Cancer Treatment and Diagnosis Tumor Repository, National Cancer Institute at Frederick, MD and were cultured in RPMI. The ABCG2 expressing subline H460 MX20 was generated by selecting H460 cells in 20 nM mitoxantrone. Media in all cases was supplemented with 10% FBS and 1% penicillin-streptomycin. We explored 27 common ADC payloads, in two orthogonal, paired cell line sets-a drug selected and transfected set for each transporter--to identify substrates of the ABC transporters P-gp and ABCG2. Compounds were sourced from Levena Biopharma (San Diego, CA), Selleck Chem (Houston, TX), ChemieTek (Indianapolis, IN), or Microsource Discovery Systems (Gaylordsville, CT). Screening was performed as previously described. Briefly, cells were plated at a density of 500 cells/well in 1536 well plates with compounds added using a 1536-head pin tool (Kalypsys, San Diego CA). Cells were incubated with cytotoxic drugs and processed with CellTiter Glo reagent (Promega, Madison, WI) to determine viability after 48 hours. P-gp substrates were identified by comparing compound activity between paired sets of low-expressing (sensitive) and over-expressing (resistant) cell lines.
A general note: Cellular ATP, detected with luciferase, serves as a proxy for viable cell number.
`CC[C@H](C)[C@@H]([C@@H](CC(=O)N1CCC[C@H]1[C@H](OC)[C@@H](C)C(=O)N[C@@H](Cc1ccccc1)C(=O)O)OC)N(C)C(=O)[C@@H](NC(=O)[C@H](C(C)C)N(C)C)C(C)C` (NMe2Val-V[Dil][Dolaproine]F-OH): the Potency is 0.0188 µM (active).

For `CC[C@H](C)[C@@H]([C@@H](CC(=O)N1CCC[C@H]1[C@H](OC)[C@@H](C)C(=O)N[C@H](C)[C@@H](O)c1ccccc1)OC)N(C)C(=O)[C@@H](NC(=O)[C@H](C(C)C)N(C)C)C(C)C`, the Potency is 0.0002 µM (active). The same measure for `COc1cc2cc(c1Cl)N(C)C(=O)C[C@H](OC(=O)C(C)C)[C@]1(C)O[C@H]1[C@H](C)[C@@H]1C[C@@](O)(NC(=O)O1)[C@H](OC)C=CC=C(C)C2`: 0.0001 µM (active); for `CC[C@H](C)[C@@H]1NC(=O)CNC(=O)[C@H]2Cc3c([nH]c4cc(O)ccc34)S(=O)C[C@H](NC(=O)CNC1=O)C(=O)N[C@@H](CC(N)=O)C(=O)N1C[C@H](O)C[C@H]1C(=O)N[C@@H]([C@@H](C)[C@@H](O)CO)C(=O)N2` (some centres not stated): 4.2 µM (active); for `CC[C@@]1(O)C(=O)OCc2c1cc1n(c2=O)Cc2cc3ccccc3nc2-1`: 0.375 µM (active). With `COc1cccc2c1C(=O)c1c(O)c3c(c(O)c1C2=O)C[C@@](O)(C(=O)CO)CC3OC1CC(N2CCOC(OC)C2)C(O)C(C)O1` (some centres not stated) the figure was 0.0106 µM (active); with `CC[C@H](C)[C@@H]([C@@H](CC(=O)N1CCC[C@H]1[C@H](OC)[C@@H](C)C(=O)N[C@H](C)[C@@H](O)c1ccccc1)OC)N(C)C(=O)[C@@H](NC(=O)[C@@H](NC)C(C)C)C(C)C` (H-[NMeV]V[Dil][Dolaproine]-X1), 0.0002 µM (active).
